Source: PubChem BioAssay (NCATS)
Values without a mark were called inactive. For part of these data: Entries with a potency or affinity are not part of this list. Active and inactive are the calls of the source. How the calls were made is not given here. Peptide text beside a SMILES is read from it.

Legend:
[1] = Ebola virus entry assay, green fluorescence channel
[2] = Ebola virus entry assay, blue channel fluorescence
[3] = Ebola virus entry assay, ratio channel
[4] = Ebola virus entry assay, green channel fluorescence
[5] = Ebola virus entry assay, reporter ratio channel; Channel type: primary
[6] = Ebola virus entry assay, blue channel (ratio component)
Wherever efficacy is given: 0% is about no effect.

SMILES | efficacy [1] | outcome [2] | outcome [3] | outcome [4] | outcome [5] | outcome [6] | AC50 [5] | AC50 [3]
CCCSS/C(CCO)=C(\C)N(C=O)Cc1cnc(C)nc1N | -15.5% | inactive | inactive | inactive | inactive | inactive |  | 
COc1ccccc1OC(=O)Oc1ccccc1OC | -25.8% | inactive | inactive | inactive | inactive | inactive |  | 
COc1cc(O)c(C(=O)c2ccccc2)cc1S(=O)(=O)O | 11.7% | inactive | inactive | inactive | inactive | inactive |  | 
OC[C@H]1O[C@@H](n2cnc3c(=S)nc[nH]c32)[C@H](O)[C@@H]1O | 23.6% | inactive | inactive | inactive | inactive | inactive |  | 
CN(C)C(=O)CNC(=O)Cc1ccccc1 | 16.6% | inactive | inactive | inactive | inactive | inactive |  | 
C[N+](C)(C)CC[N+]1(C)Cc2c(Cl)c(Cl)c(Cl)c(Cl)c2C1 | 13.2% | inactive | inactive | inactive | inactive | inactive |  | 
NC1=NCC2c3ccccc3Cc3ccccc3N12 (stereo not given) | 22.9% | inactive | inactive | inactive | inactive | inactive |  | 
Nc1ccc(S(=O)(=O)Nc2nccs2)cc1 | -14% | inactive | inactive | inactive | inactive | inactive |  | 
COc1ccc(C(Cl)=C(c2ccc(OC)cc2)c2ccc(OC)cc2)cc1 | 25.3% | inactive | inactive | inactive | inactive | inactive |  | 
CN1CC(=O)N2[C@H](c3ccc4c(c3)OCO4)c3[nH]c4ccccc4c3C[C@@H]2C1=O | 22.3% | inactive | inactive | inactive | inactive | inactive |  | 
N[C@H](C(=O)O)c1ccc(O)cc1 | 11.9% | inactive | inactive | inactive | inactive | inactive |  | 
Cl/C(=C\n1cncn1)c1ccc(Cl)cc1Cl | -16.7% | inactive | inactive | inactive | inactive | inactive |  | 
CC1CC(OC(=O)C(O)c2ccccc2)CC(C)(C)N1C (stereo not given) | 9.62% | inactive | inactive | inactive | inactive | inactive |  | 
Nc1ccc(S(=O)(=O)Nc2cnc3ccccc3n2)cc1 | -10.5% | inactive | inactive | inactive | inactive | inactive |  | 
Clc1ccc(C(Cn2ccnc2)OCc2ccc(Sc3ccccc3)cc2)c(Cl)c1 (stereo not given) | 29.2% | inactive | inactive | inactive | inactive | inactive |  | 
C[C@H](N)[C@H](O)c1cccc(O)c1 | -10.3% | inactive | inactive | inactive | inactive | inactive |  | 
CCOC(=O)C(=O)CCc1ccccc1 | -17.5% | inactive | inactive | inactive | inactive | inactive |  | 
CC(=O)O[C@H]1C[C@@H]2CC[C@@H]3[C@H](CC[C@@]4(C)[C@H]3C[C@H]([N+]3(C)CCCCC3)[C@@H]4OC(C)=O)[C@@]2(C)C[C@@H]1N1CCCCC1 | -18% | inactive | inactive | inactive | inactive | inactive |  | 
CNC(=O)CN(CCN(CCN(CC(=O)[O-])CC(=O)NC)CC(=O)[O-])CC(=O)[O-].O.[Gd+3] | -24.9% | inactive | inactive | inactive | inactive | inactive |  | 
C/C=C/c1ccc(O)c(OC)c1 | 19% | inactive | inactive | inactive | inactive | inactive |  | 
Cn1c(=O)c2c(ncn2CC2OCCO2)n(C)c1=O | -17.6% | inactive | inactive | inactive | inactive | inactive |  | 
CC(=O)OCC(=O)Nc1cc(C#N)cc(NC(=O)COC(C)=O)c1Cl | 24.6% | inactive | inactive | inactive | inactive | inactive |  | 
CCCCN1CCCC[C@H]1C(=O)Nc1c(C)cccc1C | 30% | inactive | inactive | inactive |  | inactive | 39.8 µM (active) | 
O=c1cc(CO)occ1O | 16.7% | inactive | inactive | inactive | inactive | inactive |  | 

SMILES | efficacy [1] | outcome [2] | outcome [3] | outcome [4] | outcome [5] | outcome [6] | AC50 [5] | AC50 [3]
COc1ccc2[nH]c(S(=O)Cc3ncc(C)c(OC)c3C)nc2n1 (stereo not given) | 29.9% | inactive | inactive | inactive | inactive | inactive |  | 
CNC(=O)Oc1ccc2c(c1)[C@]1(C)CCN(C)[C@@H]1N2C | 20.2% | inactive | inactive | inactive | inactive | inactive |  | 
Cc1c(N)c(=O)n(-c2ccccc2)n1C | -25.5% | inactive | inactive | inactive | inactive | inactive |  | 
OC[C@H]1O[C@@H](O[C@@H]2[C@@H](CO)O[C@](O)(CO)[C@H]2O)[C@H](O)[C@@H](O)[C@H]1O | -16.4% | inactive | inactive | inactive | inactive | inactive |  | 
O=c1[nH]c(=O)c2[nH]c(=O)[nH]c2[nH]1 | 22% | inactive | inactive | inactive | inactive | inactive |  | 
CC1CC(=O)NN=C1c1ccc(NCC(C)(C)NCC(O)COc2cc(Cl)ccc2C#N)cc1 (stereo not given) | 42.4% | inactive | inactive | inactive | inactive | inactive |  | 
CC(C(=O)O)c1ccc(CC2CCCC2=O)cc1 (stereo not given) | 31.1% | inactive | inactive | inactive | inactive | inactive |  | 
Oc1cc(O)c2c(c1)O[C@H](c1ccc(O)c(O)c1)[C@H](O)C2 | 34.8% | inactive | inactive | inactive | inactive | inactive |  | 
C/C(=N/NC(=O)c1ccncc1)C(=O)O | -27.5% | inactive | inactive | inactive | inactive | inactive |  | 
CC(=O)CCC(=O)O | 10.9% | inactive | inactive | inactive | inactive | inactive |  | 
O=C1C(CCS(=O)c2ccccc2)C(=O)N(c2ccccc2)N1c1ccccc1 (stereo not given) | 28.5% | inactive | inactive | inactive | inactive | inactive |  | 
CC(C)(C)C(=O)NCCCC(=O)O | -17.8% | inactive | inactive | inactive | inactive | inactive |  | 
Cc1ccc(O)c(-n2nc3ccccc3n2)c1 | 21% | inactive | inactive | inactive | inactive | inactive |  | 
CC(=O)N[C@@H](CO)C(=O)N[C@@H](CC(=O)O)C(=O)N[C@@H](CCCCN)C(=O)N1CCC[C@H]1C(=O)O (Ac-SDKP-OH) | 17.5% | inactive | inactive | inactive | inactive | inactive |  | 
NNc1nnc(NN)c2ccccc12 | -13% | inactive | inactive | inactive | inactive | inactive |  | 
CC1CCc2cc(F)cc3c(=O)c(C(=O)O)cn1c23 (stereo not given) | -9.54% | inactive | inactive | inactive | inactive | inactive |  | 
CCOC(=O)[C@@](C)(N)Cc1ccc(O)c(O)c1 | 38.1% | inactive | inactive | inactive | inactive | inactive |  | 
C[C@]12C=CC(=O)C=C1CC[C@H]1[C@@H]3C[C@@H](O)[C@](O)(C(=O)CO)[C@@]3(C)C[C@H](O)[C@@]12F | 17% | inactive | inactive | inactive | inactive | inactive |  | 
FC(F)(F)C(F)(F)C(F)(F)C(F)(F)C(F)(F)C(F)(F)C(F)(F)C(F)(F)Br | -14.2% | inactive | inactive | inactive | inactive | inactive |  | 
C/C=C/C(=O)N(CC)c1ccccc1C | 23.4% | inactive | inactive | inactive | inactive | inactive |  | 
CCCCC(CC)COC(=O)C(C#N)=C(c1ccccc1)c1ccccc1 (stereo not given) | 53.9% | inactive | inactive | inactive | inactive | inactive |  | 
CCOc1cc(N)c(Cl)cc1C(=O)NCC1CN(Cc2ccc(F)cc2)CCO1 (stereo not given) | 26.3% | inactive | inactive | inactive |  | inactive | 39.8 µM (active) | 
CC(C)(C)NCC(O)COc1cccc2c1CCC(=O)N2 (stereo not given) | -22.9% | inactive | inactive | inactive | inactive | inactive |  | 
NC(=O)C1(N2CCCCC2)CCN(CCCC(=O)c2ccc(F)cc2)CC1 | 25.9% | inactive | inactive | inactive | inactive | inactive |  | 

SMILES | efficacy [1] | outcome [2] | outcome [3] | outcome [4] | outcome [5] | outcome [6] | AC50 [5] | AC50 [3]
C[C@H](O)C(=O)Nc1c(I)c(C(=O)NC(CO)CO)c(I)c(C(=O)NC(CO)CO)c1I | 6.82% | inactive | inactive | inactive | inactive | inactive |  | 
Cc1ccc2c(Cl)cc(Cl)c(O)c2n1 | -13.1% | inactive | inactive | inactive | inactive | inactive |  | 
C=C1C[C@H]2[C@@H]3C=C(C)C4=CC(=O)CC[C@]4(C)[C@H]3CC[C@]2(C)[C@@]1(OC(C)=O)C(C)=O | -35.6% | inactive | inactive | inactive | inactive | inactive |  | 
Cc1cc(O)c(C)c(C)c1O | -20.2% | inactive | inactive | inactive | inactive | inactive |  | 
Cc1cc(C(C)(C)C)c(O)c(C(C)(C)C)c1 | -23% | inactive | inactive | inactive | inactive | inactive |  | 
Cn1c(=O)c2c(ncn2C)n(C)c1=O | -24.5% | inactive | inactive | inactive | inactive | inactive |  | 
O=C1O[C@H]([C@@H](O)CO)C(O)=C1O | -34.4% | inactive | inactive | inactive | inactive | inactive |  | 
CCOC(=O)OC(C)OC1=C(C(=O)Nc2ccccn2)N(C)S(=O)(=O)c2ccccc21 (stereo not given) | 12.4% | inactive | inactive | inactive | inactive | inactive |  | 
CC(=O)/C=C/C=C1/C2CCC(C2)C1(C)C (stereo not given) | -14.5% | inactive | inactive | inactive | inactive | inactive |  | 
Cc1ncc([N+](=O)[O-])n1C | 20.2% | inactive | inactive | inactive | inactive | inactive |  | 
N[C@@H](Cc1c[nH]c2ccc(O)cc12)C(=O)O | 27.4% | inactive | inactive | inactive | inactive | inactive |  | 
O=C1CC2(CCCC2)CC(=O)N1CCNCC1COc2ccccc2O1 (stereo not given) | 16.2% | inactive | inactive | inactive | inactive | inactive |  | 
CC1(C)O[C@@H]2C[C@H]3[C@@H]4C[C@H](F)C5=CC(=O)CC[C@]5(C)[C@H]4[C@@H](O)C[C@]3(C)[C@]2(C(=O)CO)O1 | 23.9% | inactive | inactive | inactive | inactive | inactive |  | 
CCOC(=O)[C@H](CCc1ccccc1)N[C@@H](C)C(=O)N(CC(=O)O)C1Cc2ccccc2C1 | 28.2% | inactive |  | inactive |  | inactive | 20 µM (active) | 20 µM (active)
CCn1ccnc1CC1COc2ccccc2O1 (stereo not given) | -17.5% | inactive | inactive | inactive | inactive | inactive |  | 
N[C@@H](CSCCCO)C(=O)O | 25.1% | inactive | inactive | inactive | inactive | inactive |  | 
O=[N+]([O-])c1nccn1CO[C@@H](CO)[C@H](O)CO | -11.8% | inactive | inactive | inactive | inactive | inactive |  | 
CNC(=O)c1cnn(-c2nc(N)c3ncn([C@@H]4O[C@H](CO)[C@@H](O)[C@H]4O)c3n2)c1 | 20.7% | inactive | inactive | inactive | inactive | inactive |  | 
Nc1ccn([C@H]2CC[C@@H](CO)O2)c(=O)n1 | -13.2% | inactive | inactive | inactive | inactive | inactive |  | 
CCOc1ccc(NC(C)=O)cc1 | -22.6% | inactive | inactive | inactive | inactive | inactive |  | 
O=C1Nc2ccccc2C1(c1ccc(O)cc1)c1ccc(O)cc1 | -14% | inactive | inactive | inactive | inactive | inactive |  | 
O=C(O)CNC(=O)c1ccccc1I | -12.8% | inactive | inactive | inactive | inactive | inactive |  | 
